Usually AC50 stands for the concentration at which the activity in the assay is half-maximal.

The values below come from PubChem BioAssay (EPA / NIEHS).

Where “and” joins values, the source holds several entries; their conditions need not be identical. Equal entries are not always repeated. Results filed as inconclusive are left out. Calls of active or inactive are those of the source. The calls were made as follows: active = hit-call score of the fitted dose curve at least 0.9, where 1 is the maximum; inconclusive = response in the unintended direction; inactive = score below 0.9.

Chain of human Protein Tyrosine Phosphatase Non-receptor Type 2 (PTPN2), PTPN2 (gene 5771) (P17706 whole entry, looked up): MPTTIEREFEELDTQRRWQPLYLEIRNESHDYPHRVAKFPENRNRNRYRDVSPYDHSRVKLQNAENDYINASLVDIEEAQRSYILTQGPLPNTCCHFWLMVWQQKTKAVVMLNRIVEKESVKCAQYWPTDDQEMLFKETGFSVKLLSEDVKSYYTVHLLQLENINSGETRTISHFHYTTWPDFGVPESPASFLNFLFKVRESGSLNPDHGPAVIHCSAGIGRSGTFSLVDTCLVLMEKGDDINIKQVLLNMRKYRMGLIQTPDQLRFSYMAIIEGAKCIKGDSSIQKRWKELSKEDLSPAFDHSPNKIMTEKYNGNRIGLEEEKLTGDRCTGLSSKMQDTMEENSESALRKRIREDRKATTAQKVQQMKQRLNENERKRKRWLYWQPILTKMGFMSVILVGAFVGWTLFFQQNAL

This assay addresses human Protein Tyrosine Phosphatase Non-receptor Type 2 (PTPN2), PTPN2 (gene 5771) (UniProt P17706). Kind of assay: NVS_ENZ_hPTPN2: NovaScreen (NVS) Enzymatic Assay for human Protein Tyrosine Phosphatase Non-receptor Type 2 (PTPN2) (AID 2283207). How it is done:
NVS_ENZ_hPTPN2 is a biochemical, single-readout assay that uses extracted gene-proteins in a cell-free assay. Measurements were taken 1 hour after chemical dosing in a 384-well plate.NVS_ENZ_hPTPN2 is one of one assay component(s) measured or calculated from the NVS_ENZ_hPTPN2 assay. It is designed to make measurements of enzyme activity, a form of enzyme reporter, as detected with fluorescence intensity signals by Fluorescence and electrophoretic mobility shift technology.Data from the assay component NVS_ENZ_hPTPN2 was analyzed into 1 assay endpoint. This assay endpoint, NVS_ENZ_hPTPN2, was analyzed in the positive analysis fitting direction relative to DMSO as the negative control and baseline of activity. Using a type of enzyme reporter, loss-of-signal activity can be used to understand changes in the enzymatic activity as they relate to the gene PTPN2. Furthermore, this assay endpoint can be referred to as a primary readout, because this assay has produced multiple assay endpoints where this one serves a enzymatic activity function. To generalize the intended target to other relatable targets, this assay endpoint is annotated to the phosphatase intended target family, where the subfamily is non-receptor tyrosine phosphatase.
Binding assays used specific radioligands (tritiated, iodinated) with non-radioactive competitive displacement ligands in agonist or antagonist protocols (as indicated) and various reference compounds and inhibitors to titrate specific binding to receptors and transporters. Most enzyme assays (CYPs, kinases, phosphatases, proteases, HDACs) used recombinant protein and specific substrates (fluorescence mostly, some colorimetric and radioactive) and inhibitors, followed by a biochemical separation of substrate and product. All assays for the biochemical HTS were initially run in duplicate at a single concentration (10 uM for CYP450 assays and 25 uM for all others). […] Each assay was run with positive and negative controls, and concurrent controls on every plate. The follow-up (secondary) screen tested active chemical-pairs in concentration series, as well as a few additional assays not tested in the primary screen, some selected negative inactives, and several cases re-run in the concentration series for confirmatory purposes.
Consider `CCOC(=O)NCCOc1ccc(Oc2ccccc2)cc1`, for which the molecule was called inactive.
Consider `O=C(OCCCCCOC(=O)c1ccccc1)c1ccccc1`, for which the molecule was called inactive.
On to `CCOC(=O)C(C)(C)Oc1ccc(Cl)cc1`, for which the AC50 was 0.218 µM (active).
For the molecule `FC(F)(F)C(F)(F)C(F)(F)C(F)(F)C(F)(F)C(F)(F)CCI`, the result was inactive.
In the case of `CCCCCCCCCCCCc1ccccc1S(=O)(=O)O`, the AC50 is 19.9 µM (active).
`O=C(O)c1cc(N=Nc2ccc(S(=O)(=O)Nc3ccccn3)cc2)ccc1O`: the outcome was inactive.
Regarding `O=C(O)CC(O)C(=O)O` (configuration not stated), the result was inactive.
For `O=c1[nH]cnc2c1ncn2[C@H]1CC[C@@H](CO)O1`, the call was inactive.
`S=C(S)NCCNC(=S)S.[Mn+2].[S-]C([S-])=NCCN=C([S-])[S-].[Zn+2]`: the concentration at half-maximal activity (AC50) is 898 nM (active) and 519 nM (active).
On the same count and under the same terms, the figure for `S=C([S-])NCCNC(=S)[S-].[Mn+2]` is 0.295 µM (active).
`COc1nc(C)nc(NC(=O)NS(=O)(=O)c2ccccc2OCCCl)n1`: the molecule was called inactive.
Consider `O=C(O)C1(C(=O)Nc2ccc(Cl)cc2Cl)CC1`, for which the AC50 was 10.1 µM (active).
`CCCC(CCC)C(=O)O`: the result was inactive.
Same read-out and setting: the same measure for `Cc1ncc([C@@H](CCCCCCc2ccc3c(n2)NCCC3)CC(=O)O)cn1`: “inactive”; for `O=[N+]([O-])c1ccc(Cl)cc1`: “inactive”.
Regarding `c1ccc2n[nH]nc2c1`, the call was inactive.
Turning to `CC(C)CCCCCCc1ccc(O)cc1`, the molecule was classed as inactive.
With `c1ccc(Nc2ccccc2)cc1`, the outcome was inactive.
With `OC[C@H]1O[C@@H]2O[C@H]3[C@H](O)[C@@H](O)[C@@H](O[C@H]4[C@H](O)[C@@H](O)[C@@H](O[C@H]5[C@H](O)[C@@H](O)[C@@H](O[C@H]6[C@H](O)[C@@H](O)[C@@H](O[C@H]7[C@H](O)[C@@H](O)[C@@H](O[C@H]1[C@H](O)[C@H]2O)O[C@@H]7CO)O[C@@H]6CO)O[C@@H]5CO)O[C@@H]4CO)O[C@@H]3CO`, the molecule was called inactive.
With `COc1cc(C(=O)NC2CCN(C)CC2)ccc1Nc1ncc2c(n1)N(C1CCCC1)CC(F)(F)C(=O)N2C`, the AC50 is 6.13 µM (active).
Take `NCCO`: the result was inactive.
Same read-out and setting: the entry for `CC/C(=C(/CC)c1ccc(O)cc1)c1ccc(O)cc1` is “inactive”.
